Only some compounds are listed: those with a hit (about 4.5% of all), similar ones and a draw of the others.
BJeLR lethal: MLPCN primary cell-based screen for lethality selective to Ras in HRASV12 cells; inhibition, % (no concentration beside the values); 0.17% of 300,000 active; AID 1554, 2009; BJeLR (HRASV12) viability, CellTiter-Glo ATP luminescence, 48 h; in the data active = inhibition above about 50%
PfHsp40 yeast: rescue of yeast from PfHsp40 toxicity, primary screen, S. cerevisiae, ATP luminescence; S. cerevisiae expressing PfHsp40, growth rescue; growth rescue, % at 12.5 µM; 0.68% of 340,000 active; AID 504582, 2011; in the data active = growth rescue above about 28%, passing the limit was not always enough;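 also: yeast W303a lacking pdr1 and pdr3 grown in galactose medium; growth measured after three days at 30 °C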
GDH-TPI counter: GDH-TPI coupling enzyme inhibitors, primary screen, artefact control for M. tuberculosis FBA inhibitor project, biochemical, absorbance, full deck. 1.2% of 360,000 active. inhibition, % at 4.8 µM. AID 588335, 2011. GDH-TPI coupled enzyme counterscreen, NADH absorbance; in the data active = inhibition above about 30%
PrP 5UTR inh: inhibition of PrP 5' UTR reporter expression | cell-based PrP 5' UTR mRNA reporter, plate reader | inhibition, % (concentration not given with the values) | 0.35% of 340,000 active; in the data active = inhibition above about 52%
Mtb FBA inh: Mtb FBA enzyme inhibitors, primary screen, biochemical, fluorescence, strain H37Rv. Fructose-bisphosphate aldolase (Mycobacterium tuberculosis (strain ATCC 25618 / H37Rv)), …. purified M. tuberculosis FBA, fluorescence read-out. inhibition, % at 1 µM. 2.3% of 360,000 active. AID 588726, 2011; in the data active = inhibition above about 27%
Target sequence (P9WQA3 whole entry, looked up): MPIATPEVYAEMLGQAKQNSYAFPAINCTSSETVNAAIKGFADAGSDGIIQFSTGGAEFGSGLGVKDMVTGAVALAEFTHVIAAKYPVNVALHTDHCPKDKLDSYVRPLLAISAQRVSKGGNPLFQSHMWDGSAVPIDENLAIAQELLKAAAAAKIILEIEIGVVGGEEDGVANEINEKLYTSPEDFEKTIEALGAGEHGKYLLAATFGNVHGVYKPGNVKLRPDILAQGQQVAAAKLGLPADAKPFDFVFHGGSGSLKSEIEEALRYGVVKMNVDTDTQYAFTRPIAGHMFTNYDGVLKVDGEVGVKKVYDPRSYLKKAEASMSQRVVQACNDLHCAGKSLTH
PrPC surface inh: inhibitors of human cell surface prion protein PrPC, primary screen, cell-based, TR-FRET. TR-FRET read-out. inhibition, % at 13.8 µM. 0.43% of 370,000 active; in the data active = inhibition above about 24%
Each line names hits and unclear results; the compound was inactive in the other large screens.

O=C(/C=C/c1ccco1)NC(=S)Nc1ccccc1N1CCOCC1	GDH-TPI counter 45.6
O=c1cc(CN2CCN(Cc3ccccc3)CC2)c2ccc(O)cc2o1	Mtb FBA inh 153
Cc1cc(/C=C(\C#N)C(=O)O)c(C)n1CC(C)C	GDH-TPI counter 35
c1ccc2c(c1)nc(Nc1ccc(N3CCCCC3)cc1)c1nncn12	GDH-TPI counter 44
COc1ccccc1NC(=O)CSCc1ccc([N+](=O)[O-])cc1	none
CN(C)c1ccc(C(=O)OCC(=O)c2ccc[nH]2)cc1	GDH-TPI counter 31 (no result: BJeLR lethal)
CN(C(=O)COC(=O)c1ccccc1NC(=O)c1ccco1)C1CCS(=O)(=O)C1 (centres undefined)	none
COc1ccccc1N(C)S(=O)(=O)c1ccc(Cl)c(C(=O)NNC(=O)c2ccccc2O)c1	PfHsp40 yeast 218
COCC1CCN(C(=O)c2cc(COc3cccc4cnccc34)on2)CC1	none
OC[C@@H]1CN(Cc2ccc(Cl)cc2)C[C@H](n2cnc3c(N4CCN(c5ccccc5)CC4)ncnc32)O1	none (no result: BJeLR lethal, PfHsp40 yeast, PrP 5UTR inh)
CN1C[C@@H]2[C@@H]3C(=O)N(C)C(=O)[C@@H]3[C@](C)(C1=O)N2C(=O)c1ccc(C(C)(C)C)cc1	none (no result: BJeLR lethal)
COc1ccc(/C=C/C(=O)Nc2ccc(C)c(S(=O)(=O)N3CCOCC3)c2)cc1	GDH-TPI counter 33 (no result: BJeLR lethal)
COc1ccc(OC)c(-n2c(C)cc(/C=C3\C(=N)N4N=C(CC(=O)N5CCOCC5)SC4=NC3=O)c2C)c1	GDH-TPI counter 31
COc1cc(/C=N/NC(N)=S)ccc1OCC(=O)N1CCOCC1	GDH-TPI counter 31.5
COCc1c(C(C)C)nc(C(C)C)c(/C=C/[C@@H](O)C[C@@H](O)CC(=O)O)c1-c1ccc(F)cc1	BJeLR lethal 72 (no result: PfHsp40 yeast, GDH-TPI counter, PrP 5UTR inh, Mtb FBA inh, PrPC surface inh)
C=CCSc1nc2sc(C)c(C)c2c(=O)n1N	none
O=C(O)c1ccccc1NC(=O)c1cc2ccccc2oc1=O	GDH-TPI counter 50
Cc1ccc(/C=N/NC(=O)c2ccc(Br)o2)s1	GDH-TPI counter 31
Cc1ccc(S(=O)(=O)N2c3ccccc3OCC2c2ccccc2)cc1 (centres undefined)	none
CCOC(=O)/C(C#N)=C1/C=CN(Cc2ccccc2)C=N1	GDH-TPI counter 48.3
O=C(c1cccs1)N1CC[C@H]2[C@H](CCCN2Cc2cc(F)cc(F)c2)C1	none (no result: BJeLR lethal, PfHsp40 yeast, GDH-TPI counter, PrP 5UTR inh, Mtb FBA inh)
O=C(c1cccc(-c2cncc3nccn23)c1)N1CCOCC1	Mtb FBA inh active (no result: BJeLR lethal, PfHsp40 yeast, PrP 5UTR inh)
CCOc1cc(OCC)cc(C(=O)N2CCC[C@H]2C(=O)N2CCC[C@H]2C(=O)NCc2cccc(OC)c2)c1	none (no result: BJeLR lethal, PfHsp40 yeast, GDH-TPI counter, PrP 5UTR inh, Mtb FBA inh)
O=C(Cn1cncn1)N/N=C/c1cccc(Cl)c1	none
COc1ccc(N2CCN(CC(=O)Nc3cccc(S(=O)(=O)N4CCOCC4)c3)CC2)cc1	none
Cc1cc(-c2ccc(C(=O)O)s2)cnc1N	Mtb FBA inh active
CCOC(=O)c1ccc(NC(=O)CC2NCCNC2=O)cc1 (centres undefined)	none
COc1cccc(/C=N/NC(=O)c2nc(-c3ccccc3)cc(-c3ccccc3)n2)c1O	PfHsp40 yeast 254
O=C(Nc1ccc(OC(F)(F)F)cc1)C1CCCN(S(=O)(=O)c2cnc[nH]2)C1 (centres undefined)	none (no result: PrPC surface inh)
CCOC(=O)c1sc(NC(=O)C2CC(=O)N(c3ccc4c(c3)OCCO4)C2)nc1C (centres undefined)	none (no result: BJeLR lethal)
CS(=O)(=O)Nc1ccc(C2=NN(C(=O)CCCC(=O)O)C(c3cccs3)C2)cc1 (centres undefined)	Mtb FBA inh active
Cc1c(CCC(=O)O)c(=O)oc2cc(OCc3ccccc3F)ccc12	Mtb FBA inh 121.0
Cc1cc(C)c([C@@H]2C[C@H]3CN(C4CCCC4)C(=O)[C@]34CCCN24)c(-n2cccn2)c1	none
O=C(O)c1cc(-c2cccc(Cl)c2)nc2nc(N3CCCCC3)sc12	Mtb FBA inh active
COc1nc2ccccc2nc1N1CC1	Mtb FBA inh 28.8 (no result: BJeLR lethal, PfHsp40 yeast, GDH-TPI counter, PrP 5UTR inh)
Oc1ccccc1C1SC(c2ccccc2O)SC(c2ccccc2O)S1 (centres undefined)	PfHsp40 yeast 32 (no result: BJeLR lethal)
CCOc1ccccc1-n1nnnc1SC(C)C(=O)OC (centres undefined)	none
COc1ccc(CNC(=O)C2CCC(CNC(=O)[C@@H]3Cc4ccccc4CN3)CC2)cc1 (some centres undefined)	none
COc1ccc(S[C@]2(C(=O)NC3CC3)CC(=O)N[C@@H]2c2ccc(OC)cc2)cc1	none (no result: BJeLR lethal, PfHsp40 yeast, GDH-TPI counter, PrP 5UTR inh, Mtb FBA inh)
Cc1cc(=O)oc2c(CN3CCCC3)c(O)ccc12	Mtb FBA inh active
CS(=O)(=O)Nc1cccc(C2=NN(C(=O)CCC(=O)O)C(c3cccs3)C2)c1 (centres undefined)	none
CCOC(=O)c1ccc(Nc2ncnc3ccccc23)cc1	GDH-TPI counter 57
COC(=O)NNC(=S)Nc1ccc(Br)cc1	none
CC1Cc2nc(SCC(=O)c3ccccc3)n(Cc3ccccc3)c(=O)c2S1 (centres undefined)	none
Cc1cc(/C=C2\C(=N)N3N=C(CC(=O)N4CCOCC4)SC3=NC2=O)c(C)n1Cc1ccccc1	none (no result: PfHsp40 yeast, PrP 5UTR inh)
C(=N/N1CCN(c2ccccc2)CC1)/c1ccncc1	PfHsp40 yeast 164
Cc1cc([N+](=O)[O-])c(C)cc1-c1ccc(/C=N/n2cnnc2)o1	none
C/C(=N\NC(N)=O)C1CC(Cc2ccccc2)C(=O)O1 (centres undefined)	none
O=C(CSc1n[nH]c(-c2ccc(S(=O)(=O)NC3CCCCC3)cc2)n1)N1CCCC1	Mtb FBA inh 125
CCOC(=O)c1cc2c(nc1N)CC(C)(CC)OC2 (centres undefined)	Mtb FBA inh 112
COc1cccc2c1Oc1ncccc1N(C(=O)CCC(=O)NCc1ccc(C)cc1)C2	none
Cc1c(Cc2ccccc2)c(=O)oc2c(CN(C)C)c(O)c(Cl)cc12	Mtb FBA inh active
CNC[C@@H](CC1CCCCC1)NC[C@H](CC(C)C)NCCc1cccc(C(F)(F)F)c1	BJeLR lethal 53.8
CCN(CC)S(=O)(=O)c1ccc(C)c(NC(=O)CNCCN(C(C)C)C(C)C)c1	none
Cc1csc(NC(=O)c2cc(=O)[nH]c3ccc(S(=O)(=O)N4CCOCC4)cc23)n1	Mtb FBA inh 46
O=C(COC(=O)c1ccccc1Cl)NCc1cccs1	none (no result: BJeLR lethal, PfHsp40 yeast, PrP 5UTR inh)
CCc1ccc2[nH]c(=O)c(C3C(C#N)=C(N)Oc4c3ccc3cccnc43)cc2c1 (centres undefined)	PfHsp40 yeast 80.5
CC(C)(C)C(=O)N1N=C(c2ccc(NS(C)(=O)=O)cc2)CC1c1cccs1 (centres undefined)	Mtb FBA inh 112
COc1ccc(COc2ncnc3ccc(Br)cc23)cc1F	none
COc1ccc(Nc2ncnc3ccc(Br)cc23)cc1OC	none (no result: PrPC surface inh)
O=C(Nc1ccc(-c2nc3ncccc3o2)cc1)c1ccc(Br)o1	GDH-TPI counter 57

Assay outcomes (PubChem)
